Measured values as given in PubChem BioAssay AID1211 (NMMLSC, 2008).
Active and inactive are the calls of the source. The rule behind the calls is not given here.

Target: Estrogen receptor (Homo sapiens) (UniProt P03372)
Assay: ERalpha ligand binders by competition, primary screen, cell-based, Cos7 ERalpha-GFP, flow cytometry (AID 1211);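 note: 0% = DMSO vehicle wells and 100% = no E2-Alexa633 signal left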
Conditions: fluorescent ligand competition, stronger effect = higher value

Chain of Estrogen receptor (Homo sapiens) (P03372 whole entry, looked up): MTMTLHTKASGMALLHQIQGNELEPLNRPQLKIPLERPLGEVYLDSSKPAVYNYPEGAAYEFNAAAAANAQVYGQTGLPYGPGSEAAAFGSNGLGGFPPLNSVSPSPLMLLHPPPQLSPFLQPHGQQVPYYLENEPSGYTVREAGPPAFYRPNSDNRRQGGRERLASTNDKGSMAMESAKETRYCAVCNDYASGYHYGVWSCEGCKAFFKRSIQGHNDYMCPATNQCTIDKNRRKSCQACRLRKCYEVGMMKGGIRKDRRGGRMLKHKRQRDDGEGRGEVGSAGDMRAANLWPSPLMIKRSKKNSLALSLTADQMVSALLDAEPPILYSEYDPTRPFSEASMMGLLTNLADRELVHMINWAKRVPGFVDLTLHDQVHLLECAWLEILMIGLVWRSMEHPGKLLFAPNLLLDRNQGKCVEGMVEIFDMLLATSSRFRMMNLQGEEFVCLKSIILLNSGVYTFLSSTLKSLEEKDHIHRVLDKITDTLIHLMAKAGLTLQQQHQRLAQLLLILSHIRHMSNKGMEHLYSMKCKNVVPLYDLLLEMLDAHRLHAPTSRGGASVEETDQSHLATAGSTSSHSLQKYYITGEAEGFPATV

Row | SMILES | inhibition of ligand binding (at 10 µM) | inhibition of ligand binding (binding inhibition, at 0.1 µM) [%]
1 | Cc1cc(NC(=O)CSc2cn(CCNC(=O)c3ccc(Cl)cc3)c3ccccc23)no1 | 15% (inactive) | 37
2 | CC1(C)CC(=O)c2c(oc3cc(O)c(O)cc23)C1 | 20% (inactive) | 54
3 | O=C(CCCn1c(=S)[nH]c2ccccc2c1=O)N1CCN(c2cccc(Cl)c2)CC1 | 55% (inactive) | 15
4 | Cc1occc1C(=O)NCc1cccc(CNC(=O)c2ccoc2C)c1 | 39% (inactive) | 26
5 | COC1=C/C(=C/c2c(N)n3cc(C)sc3nc2=O)C=CC1=O | 34% (inactive) | 10
6 | O=C(CNc1ccccc1)N/N=C/c1cn(-c2ccccc2)nc1-c1ccccc1 | 28% (inactive) | 52
7 | COc1ccc(/C=N/NC(=O)c2nc(-c3ccccc3)n(-c3ccccc3)n2)c(O)c1 | 41% (inactive) | 52
8 | COc1cc2cc(C(c3nnnn3C3CCCC3)N3CCc4ccccc43)c(=O)[nH]c2cc1OC (stereo unspecified) | 36% (inactive) | 56
9 | CC(=O)Nc1nonc1-c1nc2ccccc2n1N(C(C)=O)C(C)=O | 44% (inactive) | 59
10 | CC1CCN(S(=O)(=O)c2ccc(NC(=O)Cc3cccs3)cc2)CC1 | 62% (inactive) | 56
11 | COc1ccc(-c2nc(C(N)=O)c3[nH]c(=O)n(-c4cccc(Cl)c4)c3n2)cc1OC | 0% (inactive) | 6
12 | Cc1ccc(C(=O)N/N=C/c2ccc([N+](=O)[O-])s2)cc1 | 40% (active) | 73
13 | O=C(CSc1nnnn1-c1ccccc1)Nc1nsc(-c2ccc(Cl)cc2)n1 | 47% (inactive) | 8
14 | Cc1ccnc(NS(=O)(=O)c2ccc(NC(=O)c3cc(-c4ccc(Br)cc4)nc4ccccc34)cc2)n1 | 49% (inactive) | 47
15 | Cc1nnc(NC(=O)Cc2cccs2)s1 | 44% (inactive) | 42
16 | CC(C)c1ccc2c(c1)[C@H]1OCC[C@H]1[C@@H](c1cccs1)N2 | 0% (inactive) | 20
17 | CC(C)CN(C(=O)COC(=O)c1cc2c(s1)CCC2)C1CCS(=O)(=O)C1 (stereo unspecified) | 47% (inactive) | 21
18 | NC(=S)n1[nH]c(-c2ccc([N+](=O)[O-])cc2)c(N=Nc2ccc(O)cc2)c1=O | 10% (inactive) | 18
19 | Cc1ccc(-n2c(SCC(=O)NNC(=S)Nc3ccccc3)nc3ccccc3c2=O)cc1 | 37% (inactive) | 44

Row | SMILES | inhibition of ligand binding (at 10 µM) | inhibition of ligand binding (binding inhibition, at 0.1 µM) [%]
20 | CCc1ccc(NC(=O)c2noc3c2CCC3)cc1 | 2% (inactive) | 9
21 | Nc1nc(-c2ccc3c(c2)NC(=O)CO3)cs1 | 32% (inactive) | 12
22 | O=C(Nc1cccc2cccc(NC(=O)c3ccco3)c12)c1ccco1 | 54% (inactive) | 46
23 | ON=C1/C(=N\O)CC2(C/C1=N/O)OCCO2 | 33% (inactive) | 48
24 | Nc1ccc2oc(-c3ccccc3Cl)cc(=O)c2c1O | 46% (inactive) | 30
25 | Cc1ccccc1Nc1nnc(SCC(=O)NCc2ccco2)s1 | 40% (inactive) | 11
26 | COc1ccc(C2Nc3ccccc3C(=O)N2c2ccc(F)cc2)cc1CSc1ccccn1 (stereo unspecified) | 10% (inactive) | 28
27 | COc1cc(NC(=O)COc2ccc(-n3cnnn3)cc2)c(OC)cc1Cl | 58% (inactive) | 41
28 | CN1C(=O)CSc2ccc(NC(=O)N3CCC(N4CCCCC4)CC3)cc21 | 57% (inactive) | 1
29 | CCO/C([O-])=N/c1c[n+](N2CCOCC2)no1 | 0% (inactive) | 12
30 | COc1cc(C(C#N)N2N=C(c3ccccc3)CC2c2ccccc2)ccc1O (stereo unspecified) | 3% (inactive) | 3
31 | CN(C)NC(=S)Nc1ccc2nc(-c3ccccn3)c(-c3ccccn3)nc2c1 | 11% (inactive) | 4
32 | Cc1ccc2occ(C3NC(C(=O)O)CS3)c(=O)c2c1 (stereo unspecified) | 39% (inactive) | 27
33 | COc1ccc(-n2c(SCC(=O)Nc3nccs3)nc3sc4c(c3c2=O)CCN(C)C4)cc1 | 30% (inactive) | 24
34 | O=C(COC(=O)CCOc1ccccc1)NCc1ccco1 | 50% (inactive) | 57
35 | COc1ccc(-c2ccc(-c3noc(-c4cccs4)n3)c(OC)n2)cc1 | 24% (inactive) | 54
36 | Cc1ccc(OCCN2CCN(CC(O)Cn3c4ccccc4c4ccccc43)CC2)cc1 (stereo unspecified) | 37% (inactive) | 33
37 | CCc1ccc(Nc2cc(C(=O)NCCCN3CCOCC3)c3ccccc3n2)cc1 | 25% (inactive) | 32
38 | Cc1ccccc1NC(=O)CSc1nnc(-c2ccco2)c(-c2ccco2)n1 | 47% (active) | 66
